Most compounds without a hit are left out; they make up all but 7.5% or so of the library.
ELG1 genotoxic: qHTS screen for small molecules that induce genotoxicity in human embryonic kidney (HEK293T) cells expressing luciferase-tagged ELG1; Potency, µM (titrated, usually from 46 µM), for inactives: at the top dose activity change, positive = activation, hits mostly activators; AID 504466, 2011; HEK293T ELG1-luciferase reporter, luminescence, 16 h; hit rate 1.3% among 330,000; also: % of control where 0% means no effect; nearly all actives have a fitted effect of over 60% in size
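Screening used a luciferase reporter fused to human ELG1 in HEK293T cells. Luminescence was read on a CCD plate imager after 16 hr exposure and 30 min ONE-Glo incubation.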
FLuc modulator: qHTS profiling assay for firefly luciferase inhibitor/activator using purifed enzyme and Km concentrations of substrates (counterscreen for miR-21 project); Luciferin 4-monooxygenase (Photinus pyralis), P08659; purified FLuc, Km substrates, luminescence inhibition; Potency, µM (highest dose often 57.5 µM), for inactives: at the highest dose activity change, negative = inhibition, hits mostly inhibitors; hit rate 6.9% among 360,000; AID 588342, 2011;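 also: plate controls were vehicle for no effect and reference inhibitor for full effect; nearly all actives have a fitted effect of over 55% in size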
Target sequence (P08659 whole entry, looked up): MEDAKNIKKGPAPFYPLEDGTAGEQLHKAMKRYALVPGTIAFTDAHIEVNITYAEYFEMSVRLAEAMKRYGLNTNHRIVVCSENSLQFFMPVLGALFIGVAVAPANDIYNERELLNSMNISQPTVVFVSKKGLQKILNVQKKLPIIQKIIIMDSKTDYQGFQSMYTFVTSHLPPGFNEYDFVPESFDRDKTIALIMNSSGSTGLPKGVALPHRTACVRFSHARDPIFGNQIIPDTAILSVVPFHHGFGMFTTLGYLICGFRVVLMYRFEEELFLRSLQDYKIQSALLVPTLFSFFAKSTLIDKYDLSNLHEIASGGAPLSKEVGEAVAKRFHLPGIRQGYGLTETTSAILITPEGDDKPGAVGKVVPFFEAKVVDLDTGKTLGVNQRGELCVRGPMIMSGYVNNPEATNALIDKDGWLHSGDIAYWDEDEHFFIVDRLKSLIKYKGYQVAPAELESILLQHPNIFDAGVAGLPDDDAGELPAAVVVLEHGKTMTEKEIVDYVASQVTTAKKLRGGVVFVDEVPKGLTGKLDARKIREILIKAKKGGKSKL
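Purified P. pyralis luciferase, 10 nM final, with Km-level 10 uM D-luciferin and 10 uM ATP in 50 mM Tris acetate pH 7.5, 10 mM Mg acetate, 0.01% Tween-20, 0.05% BSA; 6-point qHTS titration about 60 µM downward; luminescence read.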
NPC1 promoter act: qHTS Assay for NPC1 Promoter Activators; Huh7 NPC1 promoter luciferase reporter, 24 h; Potency, µM (highest dose often 9.22 µM), for the others: at the top dose activation, hits mostly activators; hit rate 2.4% among 320,000; also: % of control where 0% means no effect; nearly all actives have a fitted effect of over 60% in size
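Cells: Huh7 expressing luciferase under the NPC1 promoter, 1500/well. Seeded 2 h, compound added, incubated 24 h at 37 °C. Luciferase reagent, 10 min ambient, then luminescence.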
Rab9 promoter act: qHTS Assay for Rab9 Promoter Activators; AID 485297, 2010; Potency, µM (titrated, usually from 9.22 µM), inactives show at the highest dose activation, negative = inhibition, usual class: activators; Huh7 Rab9 promoter-luciferase reporter, luminescence, 24 h; hit rate 2.8% among 320,000; also: % of control where 0% means no effect; nearly all actives have a fitted effect of over 60% in size
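Measured in stably transfected Huh7 cells bearing a Rab9 promoter–luciferase construct: 24 h compound treatment at 37 °C, followed by luminescence detection.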
SMN2 splice up: qHTS Assay for Enhancers of SMN2 Splice Variant Expression; hit rate 2.8% among 210,000; AID 1458, 2008; Potency, µM (titrated, usually from 46.1 µM), inactives show at the highest dose activity change, positive = activation, actives largely listed as activators; HEK293 SMN2-luciferase splicing reporter, luminescence, 30-36 h; also: % of control where 0% means no effect; nearly all actives have a fitted effect of over 55% in size
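HEK293 cells carry an SMN2 […]–luciferase reporter in which exon 7 inclusion puts luciferase in frame. Cells were plated 10-12 h before compound addition, then incubated 30-36 h at 37C. ONE-Glo luminescence was read; sodium butyrate at 4.5 mM final served as control.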
The depositor's hits bear a star; [ ] = dose if it differs, or a comment. Calls follow the shape of the dose curve; as a rule, active = well fitted curve in the direction sought with a large enough effect; inconclusive = small, poorly fitted or top-dose-only effect, or another doubt; inactive = no such curve, though single readings can be large; an effect the other way counts as inactive or inconclusive. Potency is read from the fitted curve at half-maximal effect.

O=C(COC(=O)/C=C/c1ccc2c(c1)OCO2)Nc1ccc(S(=O)(=O)N2CCCC2)cc1 was read as ELG1 genotoxic 0%, FLuc modulator 0%, NPC1 promoter act 0%, Rab9 promoter act -3% and SMN2 splice up -9%.
Screening O=C(N/N=C/c1ccc(Br)s1)c1ccccn1 returned ELG1 genotoxic 9.2µM*, FLuc modulator 4.8µM*, NPC1 promoter act 2.8µM*, Rab9 promoter act 1.4µM* and SMN2 splice up 3.5µM*.
`CN(CC(=O)Nc1ccccc1C(=O)NC1CC1)Cc1cccs1` gave ELG1 genotoxic -2%, FLuc modulator 0%, NPC1 promoter act 0% and Rab9 promoter act -7%.
`COc1ccc(C(=O)CC(=O)c2ccccc2O)cc1` gave ELG1 genotoxic inconclusive, FLuc modulator 12µM*, NPC1 promoter act inconclusive and Rab9 promoter act 25%.
For Cc1nn(-c2ccc(C(F)(F)F)cn2)c(C)c1Oc1ccccc1O the results were ELG1 genotoxic 4%, FLuc modulator inconclusive, NPC1 promoter act 6%, Rab9 promoter act -1% and SMN2 splice up -11%.
`Cc1nonc1C(=O)N/N=C/c1ccccc1` gave ELG1 genotoxic 3%, FLuc modulator 11µM*, NPC1 promoter act 0% and Rab9 promoter act -1%.
`C[C@]12CC[C@@H]3c4ccc(O)cc4CC[C@H]3[C@@H]1C[C@@H](O)[C@@H]2O[C@@H]1O[C@H](C(=O)O)[C@@H](O)[C@H](O)[C@H]1O` gave ELG1 genotoxic 0%, FLuc modulator 6%, NPC1 promoter act -2%, Rab9 promoter act 1% and SMN2 splice up -6%.
Screening O=C(NCCc1nc(-c2ccccc2)cs1)c1ccc(Br)cc1 returned ELG1 genotoxic 0%, FLuc modulator 15µM*, NPC1 promoter act -6%, Rab9 promoter act -6% and SMN2 splice up -5%[1.84 µM].
Screening O=C(Nc1sc2c(c1C(=O)O)CCCC2)c1ccc(F)cc1 returned ELG1 genotoxic 4%, FLuc modulator 15µM*, NPC1 promoter act 28% and Rab9 promoter act inconclusive.
`CCOC(=O)C1(C)C=C(Nc2cccc(C(=O)O)c2)C(=O)N1c1ccccc1` (stereo not given) gave FLuc modulator 24µM* and SMN2 splice up 13µM*.
Screening O=C(CSc1nc(O)c(C2CCCCC2)c(=O)[nH]1)NCC1CCCO1 (stereo not given) returned ELG1 genotoxic 2%, FLuc modulator 15µM*, NPC1 promoter act -3%, Rab9 promoter act 10% and SMN2 splice up 2%.
`Cc1ccccc1N1CCN(C2CCCN(C(=O)c3ccsc3)C2)CC1` (stereo not given) gave ELG1 genotoxic -14%, FLuc modulator 4%, NPC1 promoter act 2% and Rab9 promoter act 1%.
`CC(C)c1ccc(NC(=O)N(CCc2nc3ccccc3[nH]2)C2CCCC2)cc1` gave ELG1 genotoxic 2%, FLuc modulator 7.6µM*, NPC1 promoter act 7%, Rab9 promoter act 4% and SMN2 splice up -3%.
For Cc1ccc(NC(=O)N(C)c2ccccc2)cc1 the results were ELG1 genotoxic 8%, FLuc modulator inconclusive, NPC1 promoter act 24% and Rab9 promoter act 26%.
N/C(=N\OC(=O)/C=C/c1ccc(Br)cc1)c1ccccn1 was read as ELG1 genotoxic inconclusive, FLuc modulator 9.5µM*, NPC1 promoter act 1.8µM*, Rab9 promoter act 2.2µM* and SMN2 splice up 18µM*.
Screening S=C(Nc1cccc2ccccc12)NC1CCCCC1 returned ELG1 genotoxic inconclusive, FLuc modulator 19µM*, NPC1 promoter act 19%, Rab9 promoter act inconclusive and SMN2 splice up inconclusive.
`COc1cccc(-c2cc(C(=O)N3CCCCCC3)no2)c1` gave ELG1 genotoxic 1.5µM*, FLuc modulator 2.1µM*, NPC1 promoter act 0.56µM*, Rab9 promoter act 0.32µM* and SMN2 splice up 3.2µM*.
`CCc1ccc(/C=C2\CN(CC)Cc3c2nc2ccccc2c3C(=O)O)cc1` gave ELG1 genotoxic -1%, FLuc modulator inconclusive, NPC1 promoter act 4%, Rab9 promoter act 3% and SMN2 splice up -18%.
For O=S(=O)(Nc1cccc2ncccc12)c1cccs1 the results were ELG1 genotoxic -60%, FLuc modulator -12%, NPC1 promoter act -20%, Rab9 promoter act -11% and SMN2 splice up -1%.
Cc1nc(-n2nnc3ccccc32)c2c3c(sc2n1)CCCC3 was read as ELG1 genotoxic -6%, FLuc modulator 7%, NPC1 promoter act 1%, Rab9 promoter act -5% and SMN2 splice up -33%.
CC(C)(C)C(=O)Nc1ccc(C(=O)Nc2cccc(Oc3ccc(C(=O)O)c(C(=O)O)c3)c2)cc1 was read as ELG1 genotoxic -4%, FLuc modulator 1.5µM*, NPC1 promoter act 4% and Rab9 promoter act 0%.
Screening CC(=O)Nc1ccc2nc(NC(=O)C(Cl)(Cl)Cl)sc2c1 returned ELG1 genotoxic 11%, FLuc modulator 15µM*, NPC1 promoter act 25% and Rab9 promoter act 26%.
For Cc1ccc(OC(=O)c2ccc3snnc3c2)cc1 the results were ELG1 genotoxic 3%, FLuc modulator 9.5µM*, NPC1 promoter act 3%, Rab9 promoter act 0% and SMN2 splice up -16%.
Cc1ccc(C(=O)Nc2ccc(-c3nc4ccccc4s3)c(O)c2)c(C)c1 was read as FLuc modulator 0%.
Screening O=C(/C=C/c1cnc2ccccc2n1)NC12CC3CC(CC(C3)C1)C2 returned ELG1 genotoxic inconclusive, FLuc modulator 1.7µM*, NPC1 promoter act 3.5µM*, Rab9 promoter act 3.2µM* and SMN2 splice up 10µM*.
For COCCn1c(C)cc(C(=O)CSc2cc(C)c3ccc(OC)cc3n2)c1C the results were ELG1 genotoxic 2%, FLuc modulator 3µM*, NPC1 promoter act 7% and Rab9 promoter act 19%.
O=C(OCC(=O)c1c[nH]c2ccccc12)c1ccco1 was read as ELG1 genotoxic 16µM*, FLuc modulator 9.5µM*, NPC1 promoter act 7%, Rab9 promoter act 8% and SMN2 splice up 1%.
`CCN(CC)CCNc1ncnc2c1[nH]c1ccc(OC)cc12` gave ELG1 genotoxic -1%, FLuc modulator 8%, NPC1 promoter act 0%, Rab9 promoter act -10% and SMN2 splice up -15%.
For O=C(COc1ccc2c(c1)OCO2)Nc1cccc(F)c1 the results were ELG1 genotoxic 13µM*, FLuc modulator 9.5µM*, NPC1 promoter act 14% and Rab9 promoter act -1%.
`COC(=O)c1cccc(NC(=O)/C=C/c2cccc([N+](=O)[O-])c2)c1` gave ELG1 genotoxic 0%, FLuc modulator inconclusive, NPC1 promoter act 18%, Rab9 promoter act inconclusive and SMN2 splice up -20%.

Source: PubChem (National Center for Advancing Translational Sciences (NCATS))
